We go through 18 molecules from PubChem BioAssay (NCATS).

Records with an inconclusive call do not appear. The source made the active and inactive calls. Unless noted, the call rests on the fitted dose curve; in most records, active means well fitted curve in the direction sought with a large enough effect; inconclusive means small, poorly fitted or top-dose-only effect, or another doubt; inactive means no such curve, though single readings can be large; an effect the other way counts as inactive or inconclusive. Starred links: 1 amine or outer side, 2 acyl side, 3 side chain; linkers in the order of their positions; H or OH if unused. Positions of bridges follow the written chain, without caps; N, C: chain ends. Non-standard residues stand in square brackets, D forms with d. Residues, ends and D or L forms follow the SMILES beside them. *: point of attachment. X4 = NC1=N[C@@H](O)C[C@H]([C@H](N[*:1])C(=O)[*:2])N1; ΔAla(3-NHCONH2) = NC(=O)NC=C(N)C(=O)O; β3hOrn = NCCC[C@H](N)CC(=O)*; Dap = NC[C@H](N)C(=O)O

For assay [1], the target named is Cytochrome P450 2C9 (Homo sapiens) (UniProt P11712). Nature of the assay: qHTS Assay for Inhibitors and Substrates of Cytochrome P450 2C9 (AID 883). Further: nearly all actives have a fitted effect of over 60% in size. Further: potency means the concentration at half of the fitted maximal effect. On activity change, negative = inhibition: on the % scale 0 is the no-effect control and ±100 the full control effect. The essentials:
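A luminogenic readout tracked human CYP2C9 (10nM) converting deoxyluciferin (100uM, at KM) in 25mM KPO4 during 60 min at 37C with regenerated NADPH. Values normalized to 57uM sulphaphenazole as complete inhibition.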

Assay [2] has as its target Rap guanine nucleotide exchange factor 3 (Homo sapiens) (UniProt O95398). Nature of the assay: Counterscreen qHTS for antagonist of cAMP-regulated guanine nucleotide exchange factor 3 (EPAC1) (AID 1645888).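 Further: fluorescence loss as bound BODIPY-GDP is released from Rap1B; % of control where 0% means no effect.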 Put shortly:
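Measured: fluorescence of BODIPY-GDP bound to Rap1B, which falls as exchange proceeds. Conditions include 50 uM competing GDP, 5 and 30 min reads, and a later cAMP challenge for antagonist detection.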

Assay [3] concerns the target Cytochrome P450 2D6 (Homo sapiens) (UniProt P10635). Nature of the assay: Cytochrome P450 family 2 subfamily D member 6 (CYP2D6) small molecule antagonists: luciferase biochemical (cell-free) qHTS assay (AID 1645840; active means well fitted curve in the direction sought with a large enough effect in the repeat runs; an effect the other way counts as inactive or inconclusive; further: on the % scale 0 is the no-effect control and ±100 the full control effect; nearly all actives have a fitted effect of over 55% in size). Put shortly:
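P450-Glo luminescent screen: recombinant CYP2D6 enzyme–proluciferin substrate mix preincubated with compound 10 min at room temperature, then NADPH regeneration added for 1 h at room temperature. Detection reagent added for 20 min; luciferin light read as relative luminescence units.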

Assay [4] in a line: qHTS profiling of the MIPE4 collection as inhibitors of Plasmodium falciparum (3D7) proliferation (AID 743344; call rule not given here;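 further: scaled between DMSO vehicle wells and 0.29 µM artemisinin as full inhibition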). The note with it: P. falciparum 3D7 in erythrocytes, SYBR Green DNA fluorescence, 72 h; at 5.51 µM (top of the series) unless noted. Put shortly:
(§1)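 Erythrocytes infected with P. falciparum (0.3% parasitemia, 2.5% hematocrit) incubated with compounds 72 h at 37 C, 5% CO2. Lysis with saponin/Triton buffer containing SYBR Green I, overnight at room temperature in the dark; DNA fluorescence (485/535 nm) normalised to 0.29 uM artemisinin and DMSO.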

Assay [5] is described as follows: qHTS profiling of the MIPE4 collection as inhibitors of Plasmodium falciparum (DD2) proliferation (AID 743345; call rule not given here). The note with it: P. falciparum Dd2 in erythrocytes, SYBR Green DNA, 72 h; at 5.51 µM (top of the series) unless noted. The essentials: as §1
The nature of assay [6]: qHTS profiling of the MIPE4 collection as inhibitors of Plasmodium falciparum (DD2) proliferation (Rep 2) (AID 743346; call rule not given here). The note with it: P. falciparum Dd2 in erythrocytes, SYBR Green DNA, 72 h; at 5.51 µM (top of the series) unless noted. The essentials:
as §1

Assay [7] can be described thus: qHTS profiling of the MIPE4 collection as inhibitors of Plasmodium falciparum (HB3) proliferation (AID 743347; call rule not given here;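 further: plate controls were DMSO vehicle wells for no effect and artemisinin wells for full effect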). The note with it: P. falciparum HB3 in erythrocytes, SYBR Green DNA, 72 h; at 5.51 µM (top of the series) unless noted. The essentials: as §1
Assay [8] can be described thus: qHTS Assay for Identification of Small Molecule Agonists for Hypoxia Response Element Signaling Pathway (AID 914; active means well fitted activation curve with a large enough effect in the signal ratio, with a control signal flat, not every such curve was filed as active; the % refers to the signal ratio; further: potency means the concentration at half of the fitted maximal effect). The note with it: ME-180 (cervical carcinoma) HRE-bla reporter, beta-lactamase ratio, CoCl2, 17 h; activation: stronger effect = higher value. The essentials:
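HRE-bla ME-180 cells with beta-lactamase reporter under hypoxia response element, compounds with EC50 CoCl2 for 17 hours at 37 C. CCF4 substrate, 460nm/530nm emission ratio gave %Activity; AC50 from titration series.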

Assay [9] is described as follows: NCATS anti-infectives library activity on HEK293 viability as a counter-qHTS vs the C. elegans viability qHTS (AID 1745854).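 Further: HEK293 cells exposed to compounds for 24 hr before the viability read; on the % scale 0 is the no-effect control and ±100 the full control effect.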 The essentials: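 HEK293 cells (1,500/well) exposed 24 hr at 37C to 1:5 titrations, up to 41.7 uM final; counter-screen to a C. elegans viability qHTS. Viability by CellTiter-Glo luminescence after 10 min at room temperature; digitonin as control.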

Assay [10] deals with Endonuclease 4 (Escherichia coli (strain K12)) (UniProt P0A6C1). Nature of the assay: Counterscreen for APE1 Inhibitors: qHTS Validation Assay for Inhibitors of Endonuclease IV (AID 1708). Further: on the % scale 0 is the no-effect control and ±100 the full control effect. The essentials: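 Concentration-response counterscreen run identically to the APE1 assay: 15 min room-temperature preincubation of 2 nM enzyme with compound, reaction started with 50 nM quenched abasic DNA, progress taken from kinetic fluorescence.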

Assay [11] has as its target Ferritin light chain (Equus caballus) (UniProt P02791). Nature of the assay: qHTS Validation Assay for Identification of Novel General Anesthetics (AID 2323). Further: on the % scale 0 is the no-effect control and ±100 the full control effect. Put shortly: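 Apoferritin from horse spleen (10 uM) was mixed with 1-aminoanthracene at 50% saturation in PBS, then compounds were added. After 10 min at room temperature, fluorescence was read (ex 380 nm, em 535 nm) and normalized to free-probe and complex controls.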

The nature of assay [12]: Validation screen for small molecules that induce DNA re-replication in MCF 10A normal breast cells (AID 463097). Further: 0% is about no effect; nearly all actives have a fitted effect of over 60% in size. Put shortly:
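DNA re-replication was detected as a rise in nuclei with elevated Hoechst fluorescence after a 48 hr compound exposure of MCF 10A cells at 37 C.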

The nature of assay [13]: qHTS for differential inhibitors of proliferation of Plasmodium falciparum line 7G8 (AID 1815).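 Further: parasite growth measured after three days of incubation.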 Further: potency means the concentration at half of the fitted maximal effect.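 On activity change, negative = inhibition: plate controls were vehicle wells for no effect and reference inhibitor wells for full effect.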
A short description of assay [14]: qHTS for differential inhibitors of proliferation of Plasmodium falciparum line GB4 (AID 1816).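 Further: parasite growth measured after 72 h incubation.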 Further: potency means the concentration at half of the fitted maximal effect.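 On activity change, negative = inhibition: 0% = vehicle DMSO and -100% = reference inhibitor.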 The note with it: Potency: Plasmodium falciparum GB4 proliferation inhibition.
A short description of assay [15]: qHTS for differential inhibitors of proliferation of Plasmodium falciparum line D10 (AID 1877).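 Further: parasites grown with compound for 72 h before DNA staining.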 Further: potency means the concentration at half of the fitted maximal effect.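 On activity change, negative = inhibition: plate controls were vehicle wells for no effect and reference inhibitor wells for full effect.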
Assay [16] in a line: qHTS Assay for Modulators of Human Peripheral Myelin Protein 22 (PMP22) Expression/Activity (AID 1967; active means well fitted curve in the direction sought with a large enough effect in the signal ratio; the % refers to the signal ratio;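 further: 0% = untreated cells and 100% end not stated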). Put shortly: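 Quantitative HTS in a mouse Schwann cell line expressing dual click beetle luciferases: Pmp22 promoter (green) and control EF-alpha promoter (red). After 24h treatment, corrected green/red signal ratio gave %Activity relative to untreated cells.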
Assay [17] concerns the target RecQ-like DNA helicase BLM (Homo sapiens) (UniProt P54132). In words: qHTS Validation Assay for Inhibitors of Bloom's syndrome helicase (BLM) (AID 2364).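 Further: plate controls were DMSO vehicle for no effect and enzyme-free control for full effect.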 Put shortly: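 BLM 50 nM in 25 mM Tris-HCl pH 8.0, 5 mM NaCl, 2 mM MgCl2, 1 mM DTT, 0.01% Tween-20, 2.5 ug/ml poly(dI-dC); 15 min cpd preinc, RT. Start: 200 nM forked DNA + 2 mM ATP (final). TAMRA read, 2 reads 2 h apart.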

The nature of assay [18]: Quantitative high throughput screen for delayed death inhibitors of the malarial parasite plastid, 48 hour incubation (AID 488752). Further: on the % scale 0 is the no-effect control and ±100 the full control effect; nearly all actives have a fitted effect of over 65% in size. Put shortly: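 Erythrocytes infected with firefly luciferase-expressing P. falciparum (2% hematocrit, 0.1% parasitemia) cultured with compound for 48 h at 37 C, 5% CO2, in RPMI 1640/0.5% Albumax. Growth inhibition read as loss of luminescence.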

Assay [19] in a line: Validation screen for small molecules that induce DNA re-replication in SW480 colon adenocarcinoma cells (AID 504364). Further: 0% is about no effect. Put shortly: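 SW480 cells (250/well) exposed 48 h at 37 C, 5% CO2, then Hoechst-stained 40 min. Nuclear DNA content imaged by fluorescence scanning (405 nm excitation, 500-530 nm emission); re-replication scored as increased nuclei with elevated intensity.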

Assay [20] in a line: qHTS profiling for inhibitors of Plasmodium falciparum proliferation (AID 504749). Further: potency means the concentration at half of the fitted maximal effect; nearly all actives have a fitted effect of over 60% in size. The following applies: P. falciparum in erythrocytes, SYBR Green DNA, 72 h. The essentials: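 Parasite proliferation within erythrocytes, 72 h exposure. Endpoint: SYBR Green I fluorescence after overnight lysis at room temperature. Controls: 0.29 uM artemisinin, DMSO.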

Sequence of Rap guanine nucleotide exchange factor 3 (Homo sapiens) (O95398 whole entry, looked up): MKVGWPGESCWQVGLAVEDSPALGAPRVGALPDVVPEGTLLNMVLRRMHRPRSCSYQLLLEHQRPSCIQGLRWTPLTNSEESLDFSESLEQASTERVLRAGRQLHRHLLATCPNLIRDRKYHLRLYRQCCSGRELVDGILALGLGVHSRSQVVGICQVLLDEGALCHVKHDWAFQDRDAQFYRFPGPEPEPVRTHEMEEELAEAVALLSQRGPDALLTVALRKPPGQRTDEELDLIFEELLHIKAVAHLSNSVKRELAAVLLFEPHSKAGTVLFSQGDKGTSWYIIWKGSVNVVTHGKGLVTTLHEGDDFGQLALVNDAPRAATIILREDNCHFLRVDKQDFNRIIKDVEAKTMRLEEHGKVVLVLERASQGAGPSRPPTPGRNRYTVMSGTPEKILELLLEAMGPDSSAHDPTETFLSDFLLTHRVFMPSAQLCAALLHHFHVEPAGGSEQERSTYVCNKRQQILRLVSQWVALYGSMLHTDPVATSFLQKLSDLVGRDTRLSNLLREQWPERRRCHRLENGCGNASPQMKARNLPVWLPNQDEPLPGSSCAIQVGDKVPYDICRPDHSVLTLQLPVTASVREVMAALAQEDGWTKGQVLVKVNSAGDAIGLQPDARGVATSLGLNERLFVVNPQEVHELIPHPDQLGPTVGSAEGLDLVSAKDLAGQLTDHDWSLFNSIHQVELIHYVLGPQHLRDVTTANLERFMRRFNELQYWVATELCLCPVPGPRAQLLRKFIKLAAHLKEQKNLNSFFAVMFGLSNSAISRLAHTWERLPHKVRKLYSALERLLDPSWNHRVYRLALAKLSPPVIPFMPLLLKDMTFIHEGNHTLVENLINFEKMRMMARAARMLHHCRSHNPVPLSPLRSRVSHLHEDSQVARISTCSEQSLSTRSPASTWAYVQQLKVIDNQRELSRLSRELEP
Sequence of Cytochrome P450 2C9 (Homo sapiens) (P11712 whole entry, looked up): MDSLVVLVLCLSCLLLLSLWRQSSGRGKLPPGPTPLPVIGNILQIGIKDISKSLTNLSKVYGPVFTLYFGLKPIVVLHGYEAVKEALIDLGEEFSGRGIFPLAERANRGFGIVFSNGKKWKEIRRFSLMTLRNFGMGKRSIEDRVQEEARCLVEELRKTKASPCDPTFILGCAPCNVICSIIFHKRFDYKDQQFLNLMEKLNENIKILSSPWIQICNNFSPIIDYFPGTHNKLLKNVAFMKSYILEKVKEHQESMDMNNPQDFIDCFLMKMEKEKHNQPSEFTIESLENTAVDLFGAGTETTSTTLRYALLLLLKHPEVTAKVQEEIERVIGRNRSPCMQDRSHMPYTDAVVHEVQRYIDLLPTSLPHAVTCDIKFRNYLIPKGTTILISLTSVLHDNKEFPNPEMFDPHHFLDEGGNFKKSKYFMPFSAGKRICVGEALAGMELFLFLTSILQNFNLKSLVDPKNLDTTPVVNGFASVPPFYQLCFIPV
Sequence of RecQ-like DNA helicase BLM (Homo sapiens) (P54132 whole entry, looked up): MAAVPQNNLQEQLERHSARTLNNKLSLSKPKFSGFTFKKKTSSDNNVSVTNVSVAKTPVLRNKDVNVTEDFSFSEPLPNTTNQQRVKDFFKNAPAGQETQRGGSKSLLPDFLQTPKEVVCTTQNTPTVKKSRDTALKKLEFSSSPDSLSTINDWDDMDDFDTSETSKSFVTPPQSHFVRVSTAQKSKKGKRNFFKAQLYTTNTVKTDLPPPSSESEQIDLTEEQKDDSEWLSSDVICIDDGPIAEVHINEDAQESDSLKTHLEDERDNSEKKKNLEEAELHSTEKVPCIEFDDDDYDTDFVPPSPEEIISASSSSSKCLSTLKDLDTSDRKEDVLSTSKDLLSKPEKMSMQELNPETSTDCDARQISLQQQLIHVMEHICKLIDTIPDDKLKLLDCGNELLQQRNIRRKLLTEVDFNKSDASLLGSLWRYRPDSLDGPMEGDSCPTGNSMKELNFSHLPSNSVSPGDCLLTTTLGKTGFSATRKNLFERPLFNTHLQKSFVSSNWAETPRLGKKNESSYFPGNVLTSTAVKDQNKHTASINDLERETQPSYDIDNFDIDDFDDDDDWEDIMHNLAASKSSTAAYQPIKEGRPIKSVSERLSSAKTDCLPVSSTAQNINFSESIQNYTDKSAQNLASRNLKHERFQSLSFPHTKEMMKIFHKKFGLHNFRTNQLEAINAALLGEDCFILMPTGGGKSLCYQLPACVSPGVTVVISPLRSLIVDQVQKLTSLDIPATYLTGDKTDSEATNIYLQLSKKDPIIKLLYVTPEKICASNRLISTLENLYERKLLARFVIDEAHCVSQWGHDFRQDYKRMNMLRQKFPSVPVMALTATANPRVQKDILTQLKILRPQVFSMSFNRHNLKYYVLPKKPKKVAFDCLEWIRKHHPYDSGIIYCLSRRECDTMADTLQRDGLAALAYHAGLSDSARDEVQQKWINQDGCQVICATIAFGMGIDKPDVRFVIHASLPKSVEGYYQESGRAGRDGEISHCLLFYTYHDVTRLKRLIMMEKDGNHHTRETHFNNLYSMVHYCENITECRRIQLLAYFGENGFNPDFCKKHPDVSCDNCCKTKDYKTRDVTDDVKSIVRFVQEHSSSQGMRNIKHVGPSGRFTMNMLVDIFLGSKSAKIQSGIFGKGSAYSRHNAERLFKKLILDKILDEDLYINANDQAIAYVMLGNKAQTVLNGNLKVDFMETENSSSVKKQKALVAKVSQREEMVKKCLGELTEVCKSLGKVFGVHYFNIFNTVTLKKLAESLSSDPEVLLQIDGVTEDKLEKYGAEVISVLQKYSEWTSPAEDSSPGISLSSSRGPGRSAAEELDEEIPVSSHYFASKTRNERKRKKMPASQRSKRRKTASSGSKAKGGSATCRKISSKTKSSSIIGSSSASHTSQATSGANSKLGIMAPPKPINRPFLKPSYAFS
Sequence of Ferritin light chain (Equus caballus) (P02791 2-175 limits assumed): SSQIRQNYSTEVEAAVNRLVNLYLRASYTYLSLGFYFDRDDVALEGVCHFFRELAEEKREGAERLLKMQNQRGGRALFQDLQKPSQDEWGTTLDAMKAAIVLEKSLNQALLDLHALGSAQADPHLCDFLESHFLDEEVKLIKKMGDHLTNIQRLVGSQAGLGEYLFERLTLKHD
Sequence of Cytochrome P450 2D6 (Homo sapiens) (P10635 whole entry, looked up): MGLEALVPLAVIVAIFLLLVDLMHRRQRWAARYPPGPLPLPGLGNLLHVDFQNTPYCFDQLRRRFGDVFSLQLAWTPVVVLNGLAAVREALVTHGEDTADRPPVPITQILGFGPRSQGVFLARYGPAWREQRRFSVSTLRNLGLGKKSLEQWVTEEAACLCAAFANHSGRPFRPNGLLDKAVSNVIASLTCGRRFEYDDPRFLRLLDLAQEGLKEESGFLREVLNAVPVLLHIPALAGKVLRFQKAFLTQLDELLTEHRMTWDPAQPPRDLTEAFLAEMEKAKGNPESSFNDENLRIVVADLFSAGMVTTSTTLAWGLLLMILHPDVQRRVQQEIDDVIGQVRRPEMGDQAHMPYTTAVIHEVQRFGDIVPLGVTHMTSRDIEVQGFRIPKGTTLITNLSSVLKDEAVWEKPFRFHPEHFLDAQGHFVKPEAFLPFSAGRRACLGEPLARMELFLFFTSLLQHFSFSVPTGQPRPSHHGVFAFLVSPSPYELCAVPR

As for `COc1ccc2[nH]cc(CCNc3ncnc4ccc(-c5ccc6c(c5)OCO6)cc34)c2c1`, the Potency in assay [1] is 126 nM (active).
The same measure, in the same setting: the result for `COc1ccc2[nH]cc(CCNc3ncnc4ccc(-c5ccccc5C#N)cc34)c2c1` reads 316 nM (active).
In the case of `C=CCc1ccc(OC(=O)c2ccccc2)c(OC)c1`, the activity change, negative = inhibition in [2] was -3.32% [at 30.8 µM] (inactive).
On to `CC(C)CN1CCCC2(CCN(C(=O)c3ccco3)CC2)C1`, for which, in [1], the Potency result was “inactive”.
On to `CCCCCC/C=C\CCCCCCCc1cccc(O)c1C(=O)O`, for which the Potency entry in assay [3] was “inactive”.
On to `CN(Cc1ccco1)c1ncnc2ccc(-c3ccc4c(c3)OCO4)cc12`, for which, in assay [2], the molecule was called inactive.
Turning to `NCCC[C@H](N)CC(=O)N[C@H]1CNC(=O)[C@H]([C@H]2C[C@H](O)N=C(N)N2)NC(=O)C(=CNC(N)=O)NC(=O)[C@H](CO)NC(=O)[C@H](CO)NC1=O` (β3hOrn-[Dap]SS[ΔAla(3-NHCONH2)][X4]; lactam 1-C), the parasite growth, % of DMSO control in assay [4] came to 66.2%. Besides, in assay [5], the parasite growth remaining, % of DMSO control (lower = more inhibition) turned out to be 79.9%. In addition, the parasite growth, % of control (lower = inhibition) in assay [6] turned out to be 92.5%. For the same molecule, the growth, % of control in assay [7] came to 71.8%.
Turning to `COc1cc2c(cc1OC)C(=O)Cc1ccc3c(c1CN(C)CC2)OCO3`, the Potency entry in assay [1] was “inactive”.
With `O=c1ccc2cc(O)c(O)cc2o1`, the Potency in [8] was 10 µM (active).
In the case of `COc1ccc(-c2cc(=O)c3c(OC)c(OC)c(OC)c(OC)c3o2)cc1`, the activity change, negative = inhibition in [2] was -8.95% [at 30.8 µM] (inactive).
Regarding `COc1c(-c2ccc(O)c(O)c2)oc2cc(O)cc(O)c2c1=O`, in assay [1], the Potency result was “inactive”. The call in assay [2] was inactive.
For the molecule `COc1cc2c3cc1Oc1c(OC)c(OC)cc4c1[C@@H](Cc1ccc(O)c(c1)Oc1ccc(cc1)C[C@@H]3N(C)CC2)N(C)CC4`, in assay [1], the Potency result was “inactive”. Moreover, in assay [9], the result was inactive.
On to `COc1ccc2c(c1OC)C(=O)OC2C1c2c(cc3c(c2OC)OCO3)CCN1C` (stereo not drawn), for which the molecule was called inactive in assay [10], in assay [11] and in [12].
With `CN(C)CCCO[C@H]1C([C@H](O)CO)O[C@@H]2OC(C)(C)O[C@@H]21` (stereo partly drawn), the call in [10], in [16], in assay [11], in assay [17], in [12] and in assay [19] was inactive. The Potency entry in assay [13], in [14], in [15] and in assay [18] was “inactive” in each case.
Regarding `COc1ccc(-c2cc(=O)c3c(OC)c(OC)c(OC)c(OC)c3o2)cc1OC`, in assay [9], the outcome was inactive.
In the case of `CC#C[C@]1(O)CC[C@H]2C3CCC4=CC(=O)CCC4=C3[C@@H](c3ccc(N(C)C)cc3)C[C@@]21C` (stereo partly drawn), the Potency in [13] is 3.98 µM (active); in assay [14], 11.2 µM (active); in assay [15], 10 µM (active).
In the case of `CN1CCc2c(cc(O)c(O)c2Cl)C(c2cccc(Cl)c2)C1` (stereo not drawn), the molecule was classed as inactive in assay [10], in assay [17], in assay [12] and in [19]. For the same molecule, the Potency is 5.01 µM (active) in assay [13], 5.01 µM (active) in assay [14] and 10 µM (active) in assay [15].
As to `Cc1cc(/C=C\c2ccc3cc(N(C)C)ccc3[n+]2C)c(C)n1-c1ccccc1`, the Potency in assay [20] (parasite line A) and in assay [20] (parasite line B) was 1.58 µM (active) throughout.
